Six compounds from PubChem BioAssay (Tox21) can be followed below.

“And” between values parts separate entries of the source, which are not always exact repeats. Equal entries are not always repeated. Records with an inconclusive call do not appear. The source made the active and inactive calls. Unless noted, calls come from the whole dose curve; as a rule, active = well fitted curve in the direction sought with a large enough effect in the repeat runs; inconclusive = weak or mixed curves; inactive = no such curve, though single readings can be large; an effect the other way counts as inactive or inconclusive.

A short description of assay [1]: qHTS assay to identify small molecule antagonists of the androgen receptor (AR) signaling pathway using the MDA cell line in the presence of 0.5 nM R1881 - cell viability counter screen (AID 1259242). Note: nearly all actives have a fitted effect of over 45% in size. Note: potency is the fitted concentration of half-maximal effect. The essentials:
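qHTS format. MDA-kb2 (MMTV-luc, AR/GR responsive) + cpd + 0.5 nM R1881 final, 16 hr 37C/0% CO2 → CellTiter-Fluor 30 min → fluorescence intensity.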

The nature of assay [2]: qHTS assay to identify small molecule HDAC inhibitors - cell viability counter screen (AID 1259365). Note: nearly all actives have a fitted effect of over 50% in size. Note: potency is the fitted concentration of half-maximal effect. The method in brief:
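Counter screen in wild-type HCT-116 cells: compounds dissolved in DMSO are pin-transferred onto overnight-plated cells and left 2hr at 37C. ATP-based CellTiter-Glo luminescence then measures viable cells.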
In general terms: In qHTS, concentration-response curves come from the screen itself.

The nature of assay [3]: qHTS assay to identify small molecule antagonists of the sonic hedgehog signaling (Shh) pathway - cell viability counter screen (AID 1259367). Note: nearly all actives have a fitted effect of over 55% in size. Note: potency is the fitted concentration of half-maximal effect. The essentials:
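Viability was read by CellTiter-Fluor fluorescence in the same wells, reagent added 23 hr into compound treatment and incubated 1 hr at 37C. The 3T3 Gli1-Luc reporter cells (2,000/well) received conditioned medium after compound and ran 24 hr.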

The nature of assay [4]: qHTS assay to identify small molecule antagonists of the sonic hedgehog signaling (Shh) pathway (AID 1259369; calls by dose curve; note: potency is the fitted concentration of half-maximal effect; nearly all actives have a fitted effect of over 45% in size). The method in brief: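 Stable Gli1-Luc reporter NIH/3T3 clone; quantitative HTS in stimulated mode with conditioned medium. Luminescence measured after 24hr compound treatment at 37 C.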
Assay [5] is described as follows: qHTS assay to identify small molecule agonists of the androgen receptor (AR) signaling pathway in the presence of an antagonist - cell viability counter screen (AID 1259379). Note: nearly all actives have a fitted effect of over 25% in size. Note: potency is the fitted concentration of half-maximal effect. The essentials:
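Nilutamide-containing (3.0uM final) MDA-kb2 cultures, 3,000 cells/well, were treated with compounds across 15 concentrations. After 16 hr at 37C with no CO2, cell viability was determined by CellTiter-Fluor fluorescence in the luciferase assay wells.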

Assay [6] addresses Thyrotropin receptor (Homo sapiens) (UniProt P16473). As to the kind of experiment: qHTS assay to identify small molecule antagonists of the thyroid stimulating hormone receptor (TSHR) signaling pathway (AID 1259385; calls by dose curve; note: nearly all actives have a fitted effect of over 20% in size). The essentials:
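Antagonist mode: compound-treated TSHR-expressing HEK293 cells were stimulated with 1.5 ng/mL TSH (final) in presence of Ro20-1724 for 30 min at RT. HTRF cAMP detection after 1 h; each compound tested at 15 concentrations, triplicate.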

A short description of assay [7]: qHTS assay to identify small molecule agonists of the estrogen receptor alpha (ER-alpha) signaling pathway in the presence of an antagonist - cell viability counter screen (AID 1259386).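 Note: cells exposed to compounds for 22 h at 37 °C before the viability read; nearly all actives have a fitted effect of over 30% in size.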 Note: potency is the fitted concentration of half-maximal effect. The method in brief: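 In this counter screen, compound effects on VM7Luc4E2 viability were tested in the presence of the antagonist ICI-182,780 at 10.0nM final. Compounds were dosed at 15 concentrations, exposure lasted 22hr, and the CellTiter-Fluor signal was read.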

Assay [8] can be described thus: qHTS assay to identify small molecule agonists of the sonic hedgehog signaling (Shh) pathway - cell viability counter screen (AID 1259366). Note: nearly all actives have a fitted effect of over 50% in size. Note: potency is the fitted concentration of half-maximal effect. The method in brief: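 Cells are plated at 2,000 per well and left 4hr at 37C, 5% CO2 before compound addition. After 23hr of treatment, CellTiter-Fluor reagent is added for 1hr at 37C and fluorescence is measured.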
Assay [9] is described as follows: qHTS assay to identify small molecule agonists of the sonic hedgehog signaling (Shh) pathway (AID 1259368; calls by dose curve;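 note: NIH/3T3-derived 3T3Gli1-Luc cells carrying a stable Gli1-driven firefly luciferase reporter; series mostly up to about 92 µM; nearly all actives have a fitted effect of over 15% in size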). The essentials: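 Quantitative high-throughput format using a Gli1-driven firefly luciferase reporter line derived from NIH/3T3 cells. After a 24 hr compound treatment at 37 C and 5% CO2, luminescence reported Gli1 response element activity.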
Assay [10] can be described thus: qHTS assay to identify small molecule antagonists of the estrogen receptor beta (ER-beta) signaling pathway - cell viability counter screen (AID 1259382). Note: nearly all actives have a fitted effect of over 55% in size. Note: potency is the fitted concentration of half-maximal effect. The method in brief: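 Viability is scored by CellTiter-Glo luminescence (30 min, room temperature) in ER-beta-UAS-bla HEK293T wells already read for reporter fluorescence. Compound exposure lasts 16 hr at 37C alongside 1nM 17-beta-estradiol in charcoal-stripped serum medium.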

For assay [11], the target named is Estrogen receptor beta (Homo sapiens) (UniProt Q92731). As to the kind of experiment: qHTS assay to identify small molecule agonists of the estrogen receptor beta (ER-beta) signaling pathway (AID 1259377; active = well fitted activation curve with a large enough effect in the signal ratio in the repeat runs, not every such curve was filed as active; the % refers to the signal ratio). The essentials:
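Agonist mode cell assay in GripTite HEK293T cells expressing an ER-beta fusion that drives beta-lactamase from an Upstream Activator Sequence; 16 hr compound exposure at 37C, then 2 h LiveBLAzer B/G FRET substrate at room temperature, fluorescence read-out.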

Assay [12] has the same target. As to the kind of experiment: qHTS assay to identify small molecule antagonists of the estrogen receptor beta (ER-beta) signaling pathway (AID 1259378; active = well fitted inhibition curve with a large enough effect in the signal ratio in the repeat runs, not every such curve was filed as active; the % refers to the signal ratio; note: potency is the fitted concentration of half-maximal effect). The essentials: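 Antagonist mode: compounds added to beta-lactamase reporter HEK293T ER-beta-UAS cells stimulated with E2 (1nM final), 16 hr at 37C. LiveBLAzer B/G FRET substrate, 2 hours room temperature, fluorescence read-out.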

Assay [13] can be described thus: qHTS assay to identify small molecule agonists of the estrogen receptor beta (ER-beta) signaling pathway - cell viability counter screen (AID 1259380). Note: nearly all actives have a fitted effect of over 30% in size. Note: potency is the fitted concentration of half-maximal effect. The essentials:
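Steps: plate ER-beta-UAS-bla HEK293T cells, rest 6 hr; add compounds in DMSO; incubate 16 hr at 37C, 5% CO2; add FRET substrate 2 hr; add CellTiter-Glo, wait 30 min at room temperature; read luminescence.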

A short description of assay [14]: qHTS assay to identify small molecule agonists or antagonists of the thyroid stimulating hormone receptor (TSHR) signaling pathway - wild type cell line counter screen (AID 1259384; calls by dose curve). The method in brief: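 Counter screen in untransfected Hek293: compounds (15-point titration, triplicate) plus phosphodiesterase inhibitor Ro20-1724 added after 18 h plating; 30 min RT. Intracellular cAMP via competitive d2/cryptate immunoassay, 1 h incubation.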

Assay [15] addresses Androgen receptor (Homo sapiens) (UniProt P10275). As to the kind of experiment: qHTS assay to identify small molecule antagonists of the androgen receptor (AR) signaling pathway using the MDA cell line in the presence of 0.5 nM R1881 (AID 1259243). Note: potency is the fitted concentration of half-maximal effect; nearly all actives have a fitted effect of over 50% in size. The essentials: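 Antagonist mode quantitative HTS in MDA-kb2 MMTV-luciferase cells, agonist R1881 at 0.5 nM final, 16 hr exposure at 37C and 0% CO2, luminescent detection.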

The target of assay [16] is Estrogen receptor (Homo sapiens) (UniProt P03372). As to the kind of experiment: qHTS assay to identify small molecule antagonists of the estrogen receptor alpha (ER-alpha) signaling pathway using the BG1 cell line in the presence of 0.1 nM 17-beta-estradiol (AID 1259244). Note: nearly all actives have a fitted effect of over 50% in size. Note: potency is the fitted concentration of half-maximal effect. The method in brief: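 Reporter is a stably transfected luciferase under four estrogen responsive elements in VM7Luc4E2 cells expressing native full-length ER-alpha; inhibition of 0.1 nM (final) 17beta-estradiol-driven signal over 22 h is read by luminescence.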

Assay [17] is described as follows: qHTS assay to identify small molecule phospholipidosis (PLD) inducers (AID 1259344; active = well fitted curve in the direction sought with a large enough effect; an effect the other way counts as inactive or inconclusive; note: potency is the fitted concentration of half-maximal effect). The method in brief: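 Phospholipid accumulation was scored by imaging: fixed, Hoechst-counterstained HepG2 cells stained with LipidTOX Red after 24 h compound exposure at 37 C. Read-outs were pit count and pit intensity per well or per cell, with amiodarone and DMSO controls.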

A short description of assay [18]: qHTS assay to identify small molecule HDAC inhibitors (AID 1259364).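 Note: wild-type HCT-116 cells with endogenous class I/II HDAC activity; top concentration of the series differs between compounds; nearly all actives have a fitted effect of over 45% in size.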 The method in brief:
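Quantitative high-throughput format: overnight-seeded HCT-116 cells got compounds for 2 hr at 37C; HDAC-Glo I/II reagent added, 30 min RT, luminescence measured.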

Assay [19] addresses Androgen receptor (Homo sapiens) (UniProt P10275). The assay can be described thus: qHTS assay to identify small molecule agonists of the androgen receptor (AR) signaling pathway in the presence of an antagonist (AID 1259381; calls by dose curve; note: nearly all actives have a fitted effect of over 15% in size). The essentials: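 Reporter-gene luminescence from MDA-kb2 cells exposed 16hr at 37C (0% CO2) to 15-point compound titrations with 3.0uM final nilutamide as AR antagonist.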

Assay [20] concerns the target Estrogen receptor (Homo sapiens) (UniProt P03372). The assay can be described thus: qHTS assay to identify small molecule agonists of the estrogen receptor alpha (ER-alpha) signaling pathway in the presence of an antagonist (AID 1259383; calls by dose curve; note: top concentration of the series differs between compounds; nearly all actives have a fitted effect of over 15% in size). The essentials: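 Readout was ERE-driven luciferase luminescence in VM7Luc4E2 cells, which express full-length ER-alpha endogenously. Compounds were tested at 15 concentrations for 22hr alongside 10.0nM ICI-182,780 (final concentration).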

Estrogen receptor (Homo sapiens), sequence (P03372 whole entry, looked up): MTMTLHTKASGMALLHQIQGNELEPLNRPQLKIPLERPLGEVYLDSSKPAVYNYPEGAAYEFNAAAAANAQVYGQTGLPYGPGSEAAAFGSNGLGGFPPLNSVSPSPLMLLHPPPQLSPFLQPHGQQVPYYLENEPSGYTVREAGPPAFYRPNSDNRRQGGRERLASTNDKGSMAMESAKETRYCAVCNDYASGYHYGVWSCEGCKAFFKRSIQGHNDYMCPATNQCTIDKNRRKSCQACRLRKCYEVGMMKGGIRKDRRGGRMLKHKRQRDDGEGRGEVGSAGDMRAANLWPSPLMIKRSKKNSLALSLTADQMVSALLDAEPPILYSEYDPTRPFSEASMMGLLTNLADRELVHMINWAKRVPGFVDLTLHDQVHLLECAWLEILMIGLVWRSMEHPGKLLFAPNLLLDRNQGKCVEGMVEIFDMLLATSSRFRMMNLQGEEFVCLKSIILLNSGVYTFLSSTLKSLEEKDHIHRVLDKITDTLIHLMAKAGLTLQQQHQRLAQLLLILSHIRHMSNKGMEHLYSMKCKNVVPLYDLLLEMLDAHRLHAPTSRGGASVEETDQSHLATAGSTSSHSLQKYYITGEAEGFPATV
Thyrotropin receptor (Homo sapiens), sequence (P16473 whole entry, looked up): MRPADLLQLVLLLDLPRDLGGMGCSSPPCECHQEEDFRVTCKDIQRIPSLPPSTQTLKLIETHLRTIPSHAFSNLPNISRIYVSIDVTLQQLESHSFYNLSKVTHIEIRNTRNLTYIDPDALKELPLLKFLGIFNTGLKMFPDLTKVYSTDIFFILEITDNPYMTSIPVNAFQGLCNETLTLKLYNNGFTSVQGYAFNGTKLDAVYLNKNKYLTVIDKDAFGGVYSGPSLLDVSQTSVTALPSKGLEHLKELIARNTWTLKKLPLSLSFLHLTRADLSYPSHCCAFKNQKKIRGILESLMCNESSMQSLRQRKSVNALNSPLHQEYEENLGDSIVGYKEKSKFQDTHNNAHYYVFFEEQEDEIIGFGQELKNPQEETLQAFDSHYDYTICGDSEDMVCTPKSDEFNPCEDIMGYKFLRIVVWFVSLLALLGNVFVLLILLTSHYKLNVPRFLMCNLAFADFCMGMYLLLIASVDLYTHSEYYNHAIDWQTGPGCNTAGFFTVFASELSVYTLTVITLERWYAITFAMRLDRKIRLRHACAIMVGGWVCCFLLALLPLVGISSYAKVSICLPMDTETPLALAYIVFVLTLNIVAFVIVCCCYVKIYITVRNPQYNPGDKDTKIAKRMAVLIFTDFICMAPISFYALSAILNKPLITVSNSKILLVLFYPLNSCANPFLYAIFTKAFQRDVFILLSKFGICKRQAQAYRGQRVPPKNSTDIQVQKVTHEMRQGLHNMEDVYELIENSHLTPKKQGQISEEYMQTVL
Estrogen receptor beta (Homo sapiens), sequence (Q92731 whole entry, looked up, the tested form may be a part): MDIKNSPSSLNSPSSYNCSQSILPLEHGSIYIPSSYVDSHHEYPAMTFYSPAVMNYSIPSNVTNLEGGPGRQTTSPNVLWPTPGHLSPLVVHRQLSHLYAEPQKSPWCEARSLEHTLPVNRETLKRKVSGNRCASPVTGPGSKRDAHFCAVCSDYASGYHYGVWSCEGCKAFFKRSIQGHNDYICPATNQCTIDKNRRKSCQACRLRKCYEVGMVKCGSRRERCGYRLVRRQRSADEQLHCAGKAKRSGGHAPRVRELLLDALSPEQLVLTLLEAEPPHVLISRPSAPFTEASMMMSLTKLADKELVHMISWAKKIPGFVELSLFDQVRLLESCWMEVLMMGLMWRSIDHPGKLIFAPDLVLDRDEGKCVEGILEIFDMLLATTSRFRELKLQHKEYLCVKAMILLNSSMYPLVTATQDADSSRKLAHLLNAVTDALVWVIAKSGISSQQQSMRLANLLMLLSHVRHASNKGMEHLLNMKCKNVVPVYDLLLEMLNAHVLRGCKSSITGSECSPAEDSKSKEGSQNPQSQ
Androgen receptor (Homo sapiens), sequence (P10275 whole entry, looked up): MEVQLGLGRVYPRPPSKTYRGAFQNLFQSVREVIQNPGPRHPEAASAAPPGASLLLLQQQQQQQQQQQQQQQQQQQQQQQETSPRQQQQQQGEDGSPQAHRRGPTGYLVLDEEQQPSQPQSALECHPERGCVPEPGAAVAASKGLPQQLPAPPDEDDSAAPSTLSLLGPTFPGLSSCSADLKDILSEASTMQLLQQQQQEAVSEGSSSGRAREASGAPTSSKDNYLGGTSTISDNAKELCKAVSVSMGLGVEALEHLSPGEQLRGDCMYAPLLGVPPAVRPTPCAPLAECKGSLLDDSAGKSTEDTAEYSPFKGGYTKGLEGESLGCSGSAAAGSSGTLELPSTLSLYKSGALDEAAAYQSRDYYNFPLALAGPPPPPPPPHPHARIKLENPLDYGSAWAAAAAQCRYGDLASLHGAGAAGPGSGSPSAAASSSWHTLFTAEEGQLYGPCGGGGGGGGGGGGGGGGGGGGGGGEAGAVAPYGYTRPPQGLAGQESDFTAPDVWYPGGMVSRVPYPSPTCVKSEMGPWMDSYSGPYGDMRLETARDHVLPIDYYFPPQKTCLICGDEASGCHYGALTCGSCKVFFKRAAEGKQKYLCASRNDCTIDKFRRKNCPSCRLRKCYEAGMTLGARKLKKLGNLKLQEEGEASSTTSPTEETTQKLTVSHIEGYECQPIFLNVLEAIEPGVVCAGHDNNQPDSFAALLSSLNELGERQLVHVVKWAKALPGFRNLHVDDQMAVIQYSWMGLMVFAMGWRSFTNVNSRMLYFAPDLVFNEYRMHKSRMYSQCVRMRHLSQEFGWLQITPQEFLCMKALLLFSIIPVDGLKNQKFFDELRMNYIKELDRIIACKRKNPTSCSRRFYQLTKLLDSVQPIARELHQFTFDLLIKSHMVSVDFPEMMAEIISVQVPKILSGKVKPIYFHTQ

`Oc1ccc2cc(SSc3ccc4cc(O)ccc4c3)ccc2c1`: the Potency entry in assay [1], in assay [2], in assay [6] and in [7] was “inactive” throughout. Also, the Potency was 61.2 µM (active) and 48.6 µM (active) in [3]; 19.4 µM (active) and 21.7 µM (active) in assay [4]; 61.2 µM (active) and 61.1 µM (active) in assay [5].

Consider `CNc1ccc(O)cc1`, for which the Potency was 61 µM (active) in [1]; 48.5 µM (active) in assay [2]; 12.2 µM (active) in assay [8]; 15.3 µM (active) in [3]; 61 µM (active) in assay [5]; 61 µM (active) in [10]. Also, the Potency in [7] was 61 µM (active). In assay [9], the Potency entry is “inactive”.

Take `OCCCCCCCCCCCCBr`: the Potency entry in assay [1], in [2], in assay [8], in assay [3], in assay [9] and in assay [11] was “inactive” throughout. The Potency result in [5], in [13], in assay [10], in assay [6] and in assay [7] was “inactive” in each case. In assay [12], the Potency was 55.3 µM (active). Also, the call in assay [14] was inactive.

`OCCN1CCN(CC/C=C2/c3ccccc3Sc3ccc(C(F)(F)F)cc32)CC1`: the Potency is 26.6 µM (active) in assay [15]; 10 µM (active) in [17]; 21.1 µM (active) in assay [8]; 11.9 µM (active) in assay [12]; 26.6 µM (active) in assay [10]. The Potency entry in [16], in assay [18], in assay [2], in [3], in assay [9] and in [11] was “inactive” throughout. Besides, the Potency entry in [19], in assay [20], in assay [6] and in [7] was “inactive” in each case. Also, the compound was called inactive in [14].

As for `CCCCCCCCCCCCCCCCCC[N+](C)(C)C`, the Potency in [15] was 27.4 µM (active); in assay [16] it was 54.6 µM (active); in [8], 68.8 µM (active); in assay [5], 61.3 µM (active); in assay [13] it was 27.4 µM (active). The Potency entry in assay [18], in assay [9], in assay [19], in assay [20] and in assay [6] was “inactive” each time. Further, the call in assay [14] was inactive.

In the case of `CSc1ccc2c(c1)C(N1CCN(C)CC1)Cc1ccccc1S2` (stereo not given), the Potency entry in assay [16], in [18], in assay [2], in [9], in assay [20] and in assay [7] was “inactive” each time. Also, the Potency was 23.7 µM (active) in assay [8], 15 µM (active) in assay [4], 16.8 µM (active) in [13] and 16.8 µM (active) in assay [10].
